Screens: PubChem, several laboratories
TRPM1 prom inh = inhibitors of MITF-dependent TRPM1 promoter reporter, primary screen, cell-based, SK-MEL-5, single point, luciferase | 330,000 tested, 0.83% active | inhibition, % at 12.5 µM | AID 488899, 2010 | SK-MEL-5 TRPM1 promoter luciferase, 24 h;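 active means mean inhibition across replicates of 60% or more, whatever share of single replicates reaches that level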
KKLEB cytotox = cytotoxicity in KKLEB CF airway cells, primary screen, cytotoxicity control for CF NF-kB inhibitor project, cell-based, uHTS, fluorescence assay plates; KKLEB CF airway cells viability, ATPlite luminescence, overnight; stronger effect = lower value; cells stimulated with P. aeruginosa culture filtrate; activity change (cytotoxicity), % at 5 µM; 360,000 tested, 0.36% active;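 active means corrected activity change at or below -50% at 5 µM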
Peg3 promoter = Peg3 promoter-driven luciferase inhibitors, primary screen, cell-based, HeLa, luciferase luminescence. 360,000 tested, 1.7% active. HeLa PEG-Prom luciferase reporter, overnight. inhibition, % at 20 µM;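 active means inhibition of at least 50% at 20 µM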
CF NFkB inh = inhibitors of PAF-induced NF-kB signaling, primary screen, cell-based, GFP fluorescence, uHTS; KKLEB NF-kB-GFP reporter, GFP fluorescence overnight; inhibition, % at 5 µM; 360,000 tested, 0.86% active; AID 588850, 2011;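 active means at least 50% inhibition at 5 µM, scaled per plate between neutral and stimulator controls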;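 further: PAF is a Pseudomonas aeruginosa culture filtrate used as stimulus; plate controls were PAF-stimulated DMSO wells for no effect and unstimulated DMSO wells for full effect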
LMP1 NFkB inh = EBV LMP1-driven NF-kappaB luciferase reporter inhibitors, primary screen, cell-based, luminescence, single point | AID 504558, 2011 | LMP1-induced NF-kappaB luciferase reporter cells | 350,000 tested, 0.69% active | inhibition, % at 12.5 µM; in the data active means inhibition above about 41%;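 further: 0% = neutral control wells and 100% = reference inhibitor control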
Shn3 inh set2 = reduction of Shn3 3'UTR firefly luciferase signal, primary screen, Schnurri-3 inhibitor project, cell-based, Clone20 osteoblasts, set 2; Clone20 osteoblast Shn3 3'UTR firefly luciferase, 24 h; inhibition, % at 12.5 µM; 360,000 tested, 0.52% active; AID 588674, 2011;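 active means mean inhibition of at least 75% with every replicate also reaching 75%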;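 further: 0% = median of neutral control wells and 100% = pilot-screen positive control compound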
CF NFkB conf = inhibitors of PAF-induced NF-kB signaling, retest, confirmation, cell-based, GFP fluorescence, single concentration; inhibition, % at 5 µM; 1,300 tested, 64% active; AID 602472, 2012; KKLEB CF airway cells, overnight; shares compounds with CF NFkB inh; in the data active means inhibition above about 40%;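 further: stimulus PAF is a Pseudomonas aeruginosa filtrate and not platelet activating factor; plate controls were DMSO wells with stimulus for no effect and unstimulated DMSO wells for full effect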
An asterisk follows results filed as active; x = no result shown; ! = not confirmed by another sample. Hits are enriched below; roughly 2.9% of the tested compounds scored in any of these assays.

SMILES	TRPM1 prom inh	KKLEB cytotox	Peg3 promoter	CF NFkB inh	LMP1 NFkB inh	Shn3 inh set2	CF NFkB conf
Nc1ncnc(Sc2ccccc2)c1[N+](=O)[O-]	-6.1	-1.6	20.8	51.6*	24.3	9.3	21.6
C[C@H](CO)N1C[C@H](C)[C@H](CN(C)Cc2ccncc2)Oc2ccc(NC(=O)Nc3ccc(C(F)(F)F)cc3)cc2CC1=O	24.1	-22.3	31.5	15.6	6.7	14.9	x
CCCCNC(=O)c1nc(C2CCN(S(=O)(=O)c3ccccc3C(F)(F)F)CC2)oc1-c1ccccc1	x	1.6	18.6	3.3	x	6.7	x
N#Cc1cc2ccncc2c2ccccc12	x	-21.5	11.4	6.3	14.3	9.8	x
CCn1c(SCC(=O)NCc2ccco2)nc2ccccc2c1=O	4.2	9.0	-7.8	0.5	-0.1	2.9	x
CCOc1cccc(-c2nnc3sc(C4CCCCC4)nn23)c1	-14.5	-10.8	-7.2	66.1*	12.4	14.2	84.6*
COc1cccc(-c2nnc3sc(C4CCCCC4)nn23)c1	-0.3	3.8	-27.3	85.9*	44.7*	-7.7	96.4*
O=C(CCC1COc2ccccc2O1)Nc1ccc(Cl)cn1 (centres undefined)	-18.0	-14.3	27.5	60.0*	-12.1	-33.6	48.1*
NC(N)=NN=C(c1ccc(F)cc1)c1ccc(C(F)(F)F)cc1	102.8*	-20.6	98.6*	72.1*	-9.5	-10.5	80.8*
Cc1ccc(S(=O)(=O)N(C)c2ccc(C(=O)NC3CCCCC3)cc2)cc1	x	16.2	9.3	-9.4	-3.4	13.7	x
CC1Cc2ccccc2N1c1ncnc2nc[nH]c12 (centres undefined)	-9.9	1.0	-53.3	64.8*	0.8	-6.8	86.5*
O=C(NC1CCCCC1)N1CCN(c2ccc(Cl)cc2)CC1	-3.4	-8.5	13.8	5.9	8.1	36.8	x
Cc1nc2ccccc2n1/N=C/c1ccc([N+](=O)[O-])o1	10.4	-19.2	-8.1	12.4	2.9	4.3	x
CC(C)C(=O)N1CCCC1(C)C(=O)N(C)Cc1cccc2ccccc12 (centres undefined)	x	9.9	4.0	5.2	x	-29.9	x
O=C(NC1CCN(Cc2ccccc2)CC1)c1[nH]c(C(F)(F)F)nc1-c1ccccc1	x	-15.6	-0.9	-24.9	x	9.7	x
c1ccc2c(-c3ccc4nncn4c3)cncc2c1	x	3.2	6.2	72.8*	x	10.0	89.5*
Nc1ncnc(Sc2ccc(Cl)cc2)c1[N+](=O)[O-]	-0.1	-13.4	-7.3	64.0*	0.6	-0.7	61.8*
O=C(CCN1C(=O)CC1c1ccco1)N1CCOCC1 (centres undefined)	x	-18.9	-3.1	7.7	x	-6.6	x
O=C(NCc1ccc(F)cc1)C(c1cccnc1)N(C(=O)c1csnn1)c1ccccc1 (centres undefined)	-7.0	-11.9	18.7	0.0	-5.5	-15.3	x
CCCCCOc1ccc(C(=O)C(c2ccccc2)N2CCOCC2)cc1 (centres undefined)	7.1	-3.2	25.9	15.3	6.4	10.6	x
COc1cc(F)ccc1-c1csc(C(NC(C)=O)c2ccc(F)c(F)c2)n1 (centres undefined)	x	-0.7	-5.2	-22.2	x	-6.7	x
N#CC(C#N)c1ccnc2ccccc12	x	-13.6	9.9	58.3*	42.5*	-15.8	45.8*
CC(C)CC1NC(=O)N(CC(=O)N2c3ccccc3NC(=O)C2(C)C)C1=O (centres undefined)	13.1	6.5	11.1	16.8	-6.0	-12.4	x
COc1ccc(-c2oc3ccc(-c4ccc(OC)nc4)cc3c2C#CC2(O)CCCCC2)cc1	2.5	-37.1	1.7	64.4*	-27.6	18.5	54.2*
c1nc(N2CCOCC2)c2c3c(sc2n1)CCCC3	-6.7	-23.2	13.1	55.0*	18.5	17.2	70.4*
SMILES	TRPM1 prom inh	KKLEB cytotox	Peg3 promoter	CF NFkB inh	LMP1 NFkB inh	Shn3 inh set2	CF NFkB conf
CC(=O)Nc1ccc(S(=O)(=O)N2c3ccccc3C(C)=CC2(C)C)cc1	34.5	-17.3	22.4	54.0*	14.1	-15.9	64.6*
c1cncc(CNc2ncnc3ccc(-c4ccc5c(c4)OCO5)cc23)c1	-1.6	-1.6	17.6	36.0	16.5	13.8	28.6
COc1cc(OC)cc(-c2c(C#Cc3ccsc3)c3cc(-c4cccc5[nH]cc(C=O)c45)ccc3n2C)c1	7.9	-13.8	53.8*	73.2*	-10.9	-9.6	-33.2
COc1ccccc1Cc1c(-c2ccco2)nc2c(C)cc(Br)cn12	x	-46.1	97.7*	66.1*	x	93.6*	-253.8
c1cncc(CNc2ncnc3ccc(-c4ccoc4)cc23)c1	6.8	0.3	18.6	79.9*	46.5*	12.5	88.1*
CCOc1c(OC(C)=O)ccc(/C=C/c2ccc3cccc(OC(C)=O)c3n2)c1[N+](=O)[O-]	-104.8	9.7	-292.3	2.1	-24.4	-99.5	x
CCCc1cc2c(cc1N(C)S(=O)(=O)c1ccccc1)OCO2	1.4	1.1	23.0	3.0	2.8	-10.2	x
COc1ccc(S(=O)(=O)N2CCCCCC2)cc1NC(=O)c1c2c(nc3ccccc13)CCN(Cc1ccccc1)C2	0.5	-14.7	43.4	-8.2	-8.4	11.0	x
O=C1N(c2ccccc2C(F)(F)F)O[C@]1(c1ccccc1)C1CCCCC1	7.9	6.2	65.4*	54.0*	9.2	-1.0	64.1*
COc1ccc(/C=N/Nc2nc(-c3cccnc3)nc3ccccc23)cc1OC	-17.5	-1.2	-1.0	64.5*	19.3	-18.2	68.2*
FC(F)(F)c1cc(C(F)(F)F)c2ccc(N3CCN(c4ccc(Cl)cc4)CC3)nc2n1	-9.7	-24.1	12.7	4.1	7.0	-1.0	x
COc1ccc(-n2cc(-c3ccccc3)c3c(N4CC(C)OC(C)C4)ncnc32)cc1 (centres undefined)	0.6	-15.9	63.8*	82.5*	9.3	20.6	71.5*
Cc1csc(CNc2ncnc3ccc(-c4cccnc4)cc23)c1	1.7	-19.5	18.8	16.9	-4.6	32.0	x
COc1ccc(-c2sc3cc4c(cc3c2C#CC2(O)CCCCC2)OCO4)cc1	-7.0	-11.0	-22.7	19.4	-16.0	-21.7	x
Cc1cccc(Nc2ncnc3ccc(Br)cc23)c1	-16.8	-10.1	2.5	58.5*	4.9	15.7	71.8*
CCn1cc(CN2CCCC(C(=O)Nc3cccc(-n4cccn4)c3)C2)cn1 (centres undefined)	x	-20.4	-5.0	21.2	-6.8	-16.2	x
